We go through 40 compounds from PubChem BioAssay (NCATS).

Values joined by “and” are separate entries in the source; they are usually repeats but may differ in a detail not shown here. Identical values can stand only once. Records with an inconclusive call do not appear. Active and inactive are the calls of the source. Calls come from the whole dose curve; as a rule, active = well fitted activation curve with a large enough effect in the signal ratio; inconclusive = small, poorly fitted or top-dose-only effect, or a change in a side signal; inactive = flat fitted curve, though single readings scatter; the % refers to the signal ratio.

A short description of this experiment: qHTS assay for small molecule activators of the nuclear factor-kappa B (NF-kB) signaling pathway (AID 651749). Note: series mostly up to about 77 µM; % of control where 0% means no effect. Particulars: NF-kB-bla ME-180 cells, beta-lactamase FRET ratio, 16 h; activation: stronger effect = higher value. From the text:
National Center for Advancing Translational Sciences [NCATS] NIH Chemical Genomics Center [NCGC] U.S. Environmental Protection Agency [EPA] National Institutes of Environmental Health Sciences [NIEHS] National Toxicology Program [NTP] Assay Overview: Transcription factors and their stimulated target gene expression play pivotal roles across many cellular processes including responses to environmental stimuli. Proper regulation of associated pathways is critical to maintain cell health and function. Constitutive activation of transcription factor pathways has been implicated in tumors as it may block cellular functions such as apoptosis and lead to invasion and metastasis. One important transcription factor that stimulates gene expression in response to cytokines, UV radiation, and other stimuli is nuclear factor-kappa B (NF-kB). To measure activation of the NF-kB pathway, the NF-kB-bla ME-180 cell line stably expressed beta-lactamase reporter gene under the regulation of a NF-kB response element was obtained from Invitrogen. This assay allows measurement of the NF-kB pathway activity induced by compounds in a ME-180 cell line. This system quantitates NF-kB activity using a FRET-based assay system where beta-lactamase expression disrupts FRET, allowing for fluorescent measurement of activity.
Assay Protocol Summary: For toxicology screening, 2,000 cells in 5 uL/well were dispensed into black, clear-bottom 1536-well plates using a Multidrop Combi (Thermo Scientific) dispenser. Following transfer of 23 nL compound or DMSO vehicle by a pin tool, the plates were incubated 16 hr at 37C and 5% CO2.
In the case of `CCCCCCCCCc1ccc(O)cc1`, the activation is 1.31% (inactive). As to `ClC1=C(Cl)C2(Cl)C3C(Cl)C=CC3C1(Cl)C2(Cl)Cl` (stereo not given), the activation was 1.89% (inactive). To `CNC(=O)N(C)c1nnc(C(C)(C)C)s1` belongs -0.0908% (inactive); to `CC(O)CCl` (stereo not given), 1% (inactive) and -0.134% (inactive); to `CCCCOCCOP(=O)(OCCOCCCC)OCCOCCCC`, -1.15% (inactive) and -0.483% (inactive). In the case of `c1ccc2c(c1)CCCC2` it was -0.796% (inactive). To `CC(C)(OO)c1ccccc1` belongs -2.1% (inactive) and -0.395% (inactive). Consider `Cc1cccc(C#N)c1`, for which the activation was 0.885% (inactive). In the case of `O=[N+]([O-])c1cccc2ccccc12` it was -0.404% (inactive) and -0.717% (inactive); in that of `NC(=S)Nc1ccccc1`, -0.0044% (inactive) and -1.03% (inactive) and -0.459% (inactive).

As for `CCOc1ccc(N)cc1`, the activation was -0.228% (inactive). Consider `Cc1ccccc1N`, for which the activation was 0.244% (inactive) and -0.381% (inactive). `CNC(=O)Oc1cccc2c1OC(C)(C)O2`: the activation is -0.841% (inactive). To `Brc1ccc(Oc2cc(Br)c(Br)cc2Br)c(Br)c1` belongs 0.934% (inactive) and 2.14% (inactive) and 2.73% (inactive); to `CC(Cl)Cl`, 3.47% (inactive); to `Nc1ccc(Br)cc1`, -0.0985% (inactive). To `CC(C)(C)OOC(C)(C)C` belongs 1.21% (inactive). In the case of `c1ccc(OP(Oc2ccccc2)Oc2ccccc2)cc1` it was -3.6% (inactive) and -0.416% (inactive); in that of `CNC(=O)Oc1ccccc1OC(C)C`, -2.6% (inactive). For the compound `CCNc1nc(Cl)nc(NC(C)C)n1`, the activation is -0.0541% (inactive) and -0.0593% (inactive).

Turning to `COC1=CC(=O)OC(CCc2ccccc2)C1` (stereo not given), the activation is -1.07% (inactive). For `[O-][Br+2]([O-])O`, the activation was 0.211% (inactive) and 0.528% (inactive). For `CCCC(=O)Cl`, the activation was -0.622% (inactive). As for `CCOP(=S)(OCC)Oc1ccc([N+](=O)[O-])cc1`, the activation was -1.46% (inactive) and -0.889% (inactive) and 0.819% (inactive).

For `O=[N+]([O-])c1ccc(Cl)c(Cl)c1`, the activation is -0.387% (inactive).

As for `CC(C)(C)C(=O)C(Oc1ccc(Cl)cc1)n1cncn1` (stereo not given), the activation is -2.3% (inactive) and -1.59% (inactive). In the case of `C[C@H]1CCCC(=O)CCC/C=C/c2cc(O)cc(O)c2C(=O)O1` it was -2.55% (inactive) and -2.52% (inactive) and -4.61% (inactive). On to `c1ccc(N=Nc2ccccc2)cc1`, for which the activation is -0.765% (inactive) and -3.19% (inactive). Turning to `C#CCOS(=O)OC1CCCCC1Oc1ccc(C(C)(C)C)cc1` (stereo not given), the activation is 7.07% (inactive).

As for `S=C=Nc1cccc2ccccc12`, the activation was 2.04% (inactive). On to `CCc1cccc(CC)c1N(COC)C(=O)CCl`, for which the activation was -1.33% (inactive) and -2.4% (inactive). To `Cc1ccc(O)c(C)c1` belongs 0.131% (inactive) and -0.324% (inactive) and 1.7% (inactive); to `N#Cc1c(Cl)cccc1Cl`, -0.285% (inactive); to `CCN(CC)c1ccccc1`, -0.976% (inactive). As for `Cc1ccc([N+](=O)[O-])cc1C`, the activation was 0.21% (inactive) and 0.188% (inactive). For the compound `CCC[CH2][Sn]([Cl])([Cl])[Cl]`, the activation is -0.955% (inactive) and -1.49% (inactive). To `C=CC(C)=O` belongs 0.254% (inactive). To `CNC(=O)O/N=C/C(C)(C)SC` belongs -0.362% (inactive) and -4.25% (inactive) and 1.36% (inactive); to `Cc1cccc([N+](=O)[O-])c1`, -0.494% (inactive) and -2.2% (inactive); to `CCCCCCCC(=O)Cl`, -0.835% (inactive).
